Sampled rows, rich in hits. Any-hit rate of the full collection: about 0.52%.
Sa growth 42C = blocks Staphylococcus aureus growth; S. aureus RN4220 growth, OD600, 20 h, 42 °C; stronger effect = lower value; relative growth, % (concentration not given with the values); actives 0.53% (n = 170,000); AID 720641;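 active = relative growth at most 50% at the other temperature and 20+ points below 30 °C, or under 10% at both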
Sa helicase inh = blocks Staphylococcus aureus DNA helicase. purified S. aureus helicase, fluorescence unwinding assay. AID 485395. actives 0.05% (n = 120,000). inhibition, % (test concentration not listed); in the data active = inhibition above about 25%, passing the limit was not always enough;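 note: 0% = mean of negative control wells and 100% = mean of positive control wells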
* = called active by the depositor; . = no result given; ! = not confirmed by another sample.

SMILES | Sa growth 42C | Sa helicase inh
CCOC(=O)c1c(C)oc2c1c(C(c1ccccn1)N1CCN(C)CC1)c(O)c1ccccc12 (configuration not stated) | 103 | 1
O=C(NC1CCCCC1)c1ccc(N2CC3CC(C2)c2cccc(=O)n2C3)c(NS(=O)(=O)c2ccc(F)cc2)c1 (configuration not stated) | 102 | -3
Clc1cccc(NCc2cccc3c2CN(CC2CCCO2)C3)c1 (configuration not stated) | 100 | 0
Cc1cc(C(=O)/C(C#N)=N/Nc2cccc(Cl)c2)n(C(C)(C)C)n1 | 5.4* | 21
O=C(Cn1ccn(-c2ccc(F)cc2)c(=O)c1=O)c1ccc(F)cc1 | 86 | 23
Cc1nc(-c2ccccn2)nc(SCC(=O)c2ccccc2)c1Cl | 106 | .
CCOC(=O)c1cn(C2CC2)c2c(F)c(F)c(F)cc2c1=O | 117 | -3
CC(C)C(NS(=O)(=O)c1cccs1)C(=O)NCc1ccccc1F (configuration not stated) | 100 | 5
NC(=O)C1CCN(C(c2ccccc2)c2sc3ncnn3c2O)CC1 (configuration not stated) | 108 | 6
CCCN1C(C(=O)c2ccccc2)=C(OC(=O)c2ccc(C)cc2)c2ccccc2S1(=O)=O | 97 | .
CCN1CCCC1CNC(=O)Nc1ccc(Cl)c(Cl)c1 (configuration not stated) | 0.6* | 10
Cc1cc(Br)ccc1NC(=O)c1ccccn1 | 106 | 6
CC(C)CC1Nc2ccc(C(=O)NCC3COc4ccccc4O3)cc2NC1=O (configuration not stated) | 83 | 25
COC(=O)C1(O)CC(C)N(C)CC1C (configuration not stated) | 100 | 18
OC1(c2cccc(F)c2)CCCCC1 | 126 | .
Cc1ccc(-c2nnc(NC(=O)c3ccc(S(=O)(=O)N4CCCC4)cc3)o2)c(C)c1 | 1.6* | 3
c1ccc(Nc2ncnc3ccccc23)cc1 | 96 | -13
CCCn1c(NC(=O)CCC2CCCC2)nc2ccccc21 | 147 | 20
O=C(Nc1ccc2nsnc2c1)c1ccccc1 | 106 | 8
Cc1ccccc1NC(=O)/C=C\C(N)=O | -0.5* | 2
COc1ccc(/C=C(\C#N)c2ccc(OC)cc2)cc1 | 133 | .
CN(c1ccccc1)C1(O)C(=O)c2ccccc2C1=O | 105 | 4
Cc1[nH]nc(-c2ccc(O)cc2O)c1Oc1ccc(C(C)C)cc1 | 29* | -15
CCCCCN1C(C(=O)c2ccccc2)=C(OC(=O)CC)c2ccccc2S1(=O)=O | -0.5* | .
COc1ccc2c(c1)s/c(=N\NC(=S)NC(=O)CN1C(=O)CCC1=O)n2C | 0.5* | 4
SMILES | Sa growth 42C | Sa helicase inh
O=C(COC(=O)Cc1coc2ccc3ccccc3c12)Nc1nnc(-c2ccccc2)o1 | 0.1* | -9
Cc1cc(OCC(=O)Oc2ccc(-c3nnco3)cc2)ccc1C(C)C | 106 | -3
C=CC1=C(C(=O)O)N2C(=O)[C@@H](NC(=O)/C(=N\O)c3csc(N)n3)[C@H]2SC1 (stereo in doubt) | -0.4* | .
CC(C)NC(=O)CN1C(=O)C(C)(C)Oc2ccc(C(=O)NC(C)C)cc21 | 76 | 19
CC(C)(C)NC(=O)CSc1nnc(NC(=O)C2CC(=O)N(c3ccc(F)cc3)C2)s1 (configuration not stated) | 100 | 2
C[C@H]1[C@H](NC(=O)/C(=N\OC(C)(C)C(=O)O)c2csc(N)n2)C(=O)N1S(=O)(=O)O | 90 | .
CC1(C)S[C@@H]2[C@H](NC(=O)[C@H](N)c3ccccc3)C(=O)N2[C@H]1C(=O)O | -0.9*! | .
C/C(=N\OC(=O)c1ccccc1)c1cc(-c2ccccc2)no1 | 101 | 3
COc1ccc(NC(=O)c2sc(=S)n3c2[nH]c(=O)c2ccccc23)cc1 | 35 | -13
CCSc1ncc(Cl)c(C(=O)N(Cc2ccccc2)Cc2ccco2)n1 | 95 | .
CCOC(=O)CC(N)=S | 111 | 0
CC(C)N(Cc1ccccc1)C(=O)c1cccs1 | 87 | .
Cc1oc2c(c1C(=O)NC(C)(C)C)C(=O)c1ccccc1C2=O | 5.7* | -13
O=C(Oc1cccc2cccnc12)c1ccccc1 | 1.7*! | -6
CCN(c1ccccc1)S(=O)(=O)c1ccc(Cl)cc1 | 88 | 0
COc1ccccc1OCCn1c(NC(=O)c2ccccc2)nc2ccccc21 | 109 | .
CCCCc1ccc(NC(=O)COC)cc1 | 87 | 12
COC(=O)c1cscc1OC(=O)c1ccc(C(F)(F)F)cc1 | 21* | .
CC1(C)CC(=O)CC(=NC2CCS(=O)(=O)C2)C1 (configuration not stated) | 96 | -14
Cc1ccc(-n2c(=O)oc3ccc(Cl)cc3c2=O)cc1 | 68 | 18
CN(C)CCC(=O)c1ccc2c(c1)OCO2 | 87 | 3
CO/N=C(\C(=O)NC1C(=O)N2C(C(=O)OCOC(=O)C(C)(C)C)=C(/C=C\c3scnc3C)CSC12)c1csc(N)n1 (configuration not stated) | 5.1* | .
CCC1CCCCN1CCCNC(=O)c1ccc(Sc2ccc(C)cc2)c(NC(C)=O)c1 (configuration not stated) | 107 | 15
O=C1C=CC(=O)N1CCc1ccc(Cl)cc1 | 9.7* | -17
COc1cc2nc(N3CCN(c4cc(C)ccc4C)CC3)nc(N)c2cc1OC | -0.7* | -12
SMILES | Sa growth 42C | Sa helicase inh
C/C(CN1C(=O)CCC1=O)=N/NC(=O)C1CCN(S(=O)(=O)c2ccc(C)cc2)CC1 | 95 | -6
CC(=O)NC(=O)c1nnn(-c2ccc(C)cc2)c1NC(C)=O | 87 | -3
C[C@H]1O[C@@H](n2cc(F)c(=O)[nH]c2=O)[C@H](O)[C@@H]1O | 1.1* | .
Cn1c(-c2ccccc2)c(C(=O)COC(=O)c2ccc(C#N)cc2)c2ccccc21 | 85 | -16
O=c1oc2cc(Cl)c(O)c(Cl)c2s1 | 60 | 30
Cc1cccc(Nc2cc(=O)[nH]c(=O)[nH]2)c1 | 69 | -7
CC(C)OC(=O)CSc1nnc(CNc2ccc(F)cc2)n1C1CCCCC1 | 129 | 3
Cc1ccc(CS(=O)(=O)c2ncc(Cl)c(C(=O)Nc3nc4ccc(C)cc4s3)n2)cc1 | 92 | .
COc1cccc(CNc2ccc3c(c2)ncn3C2CCCCC2)c1 | 0.1* | 2
Cn1nc(C(=O)N2CCN(C3CCS(=O)(=O)C3)CC2)c2ccccc2c1=O (configuration not stated) | 102 | 7
O=C(N[C@@H](CO)[C@H](O)c1ccc([N+](=O)[O-])cc1)C(Cl)Cl | 0.2* | .
Cn1nc(-c2ccc(F)cc2)nc2c(=O)n(C)c(=O)nc1-2 | 0.2* | -132
Oc1c(CN2CCOCC2)ccc2ccccc12 | 107 | 3
CC(CCc1ccco1)NC(=O)Nc1cn(C)c(=O)c2ccccc12 (configuration not stated) | 98 | -8
CCn1nc(C(=O)n2cc(C(=O)c3ccccc3O)cn2)c2ccccc2c1=O | 100 | -12
O=C(O)c1cccc(Oc2cccc(C(F)(F)F)c2)c1 | 118 | 7
COc1cccc2c(=O)cc(C)[nH]c12 | 91 | 5
CCOc1ccc(NC(=O)CNc2ccc(S(=O)(=O)N(C)C)cc2)cc1OCC | 94 | -7
CS(=O)c1nc(-c2ccccc2)cc(C(F)(F)F)n1 (configuration not stated) | -0.2* | 7
N#C/C(=C\c1ccccc1)c1cccc(Cl)c1 | 44* | .
Cc1oc2c(c1C(=O)NCCCN1CCOCC1)C(=O)c1ccccc1C2=O | 1.7* | 2
O=C(c1ccco1)N1CCN(C(=O)c2sc3ccccc3c2Cl)CC1 | 91 | .
CC(C)=NNc1nc(Cl)c(C#N)c(Cl)c1Cl | 6.4* | .
CC(=O)Nc1ccc(NC(=O)c2cccc(C)c2)cc1 | 81 | 15

Source: PubChem (ICCB-Longwood Screening Facility, Harvard Medical School)
